# Results filed as inconclusive are left out. A call without a number means that no potency is given here. Active and inactive are the calls of the source. Calls follow the shape of the dose curve; as a rule, active = well fitted curve in the direction sought with a large enough effect in the repeat runs; inconclusive = weak or mixed curves; inactive = no such curve, though single readings can be large; an effect the other way counts as inactive or inconclusive.
# Experiments:
# [1] = qHTS assay to identify small molecule antagonists of the glucocorticoid receptor (GR) signaling pathway - cell viability counter screen (AID 720693); also: nearly all actives have a fitted effect of over 55% in size; also: potency is read from the fitted curve at half-maximal effect
# [2] = qHTS assay for identifying genotoxic compounds that show differential cytotoxicity against isogenic chicken DT40 cell lines with known DNA damage response pathways - wild type cell line (AID 743012); also: nearly all actives have a fitted effect of over 60% in size; also: potency is read from the fitted curve at half-maximal effect
# Method in brief: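 Wild-type DT40 cells (300/well) exposed to compounds for 40 hours at 37 C/5% CO2. Viability read by CellTiter-Glo luminescence after 30 min at room temperature.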
# [3] = qHTS assay for identifying genotoxic compounds that show differential cytotoxicity against isogenic chicken DT40 cell lines with known DNA damage response pathways - Rev3 mutant cell line (AID 743014); also: nearly all actives have a fitted effect of over 55% in size; also: potency is read from the fitted curve at half-maximal effect
# [4] = qHTS assay for identifying genotoxic compounds that show differential cytotoxicity against isogenic chicken DT40 cell lines with known DNA damage response pathways - Rad54/Ku70 mutant cell line (AID 743015); also: nearly all actives have a fitted effect of over 60% in size; also: potency is read from the fitted curve at half-maximal effect
# [5] = qHTS assay to identify small molecule antagonists of the androgen receptor (AR) signaling pathway using the MDA cell line - cell viability counter screen (AID 743041; also: nearly all actives have a fitted effect of over 45% in size; also: potency is read from the fitted curve at half-maximal effect)
# Method in brief: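 R1881-driven MDA-kb2 AR-luc cells, 3,000/well, were dosed with library compounds for 16 h; cell health came from CellTiter-Fluor fluorescence in the reporter wells.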
# [6] = biological target: Androgen receptor (Homo sapiens) (UniProt P10275); test: qHTS assay to identify small molecule agonists of the androgen receptor (AR) signaling pathway using the MDA cell line (AID 743040; also: nearly all actives have a fitted effect of over 20% in size)
# Method in brief: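 After a 5 h incubation at 37C and 0% CO2, MDA-kb2 reporter cells were dosed with compounds in DMSO and kept 16 h under the same conditions. Luciferase activity was then read as luminescence with ONE-Glo.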
# [7] = biological target: Androgen receptor (Homo sapiens) (UniProt P10275); test: qHTS assay to identify small molecule antagonists of the androgen receptor (AR) signaling pathway using the MDA cell line (AID 743042; also: nearly all actives have a fitted effect of over 55% in size)
# Method in brief: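 Antagonist mode: compounds plus R1881 agonist added to MDA-kb2 AR-luc cells, incubated 16 h at 37C. Luciferase reporter luminescence quantified, with multiplexed CellTiter-Fluor readout for cell viability.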
# Sequence of Androgen receptor (Homo sapiens) (P10275 whole entry, looked up): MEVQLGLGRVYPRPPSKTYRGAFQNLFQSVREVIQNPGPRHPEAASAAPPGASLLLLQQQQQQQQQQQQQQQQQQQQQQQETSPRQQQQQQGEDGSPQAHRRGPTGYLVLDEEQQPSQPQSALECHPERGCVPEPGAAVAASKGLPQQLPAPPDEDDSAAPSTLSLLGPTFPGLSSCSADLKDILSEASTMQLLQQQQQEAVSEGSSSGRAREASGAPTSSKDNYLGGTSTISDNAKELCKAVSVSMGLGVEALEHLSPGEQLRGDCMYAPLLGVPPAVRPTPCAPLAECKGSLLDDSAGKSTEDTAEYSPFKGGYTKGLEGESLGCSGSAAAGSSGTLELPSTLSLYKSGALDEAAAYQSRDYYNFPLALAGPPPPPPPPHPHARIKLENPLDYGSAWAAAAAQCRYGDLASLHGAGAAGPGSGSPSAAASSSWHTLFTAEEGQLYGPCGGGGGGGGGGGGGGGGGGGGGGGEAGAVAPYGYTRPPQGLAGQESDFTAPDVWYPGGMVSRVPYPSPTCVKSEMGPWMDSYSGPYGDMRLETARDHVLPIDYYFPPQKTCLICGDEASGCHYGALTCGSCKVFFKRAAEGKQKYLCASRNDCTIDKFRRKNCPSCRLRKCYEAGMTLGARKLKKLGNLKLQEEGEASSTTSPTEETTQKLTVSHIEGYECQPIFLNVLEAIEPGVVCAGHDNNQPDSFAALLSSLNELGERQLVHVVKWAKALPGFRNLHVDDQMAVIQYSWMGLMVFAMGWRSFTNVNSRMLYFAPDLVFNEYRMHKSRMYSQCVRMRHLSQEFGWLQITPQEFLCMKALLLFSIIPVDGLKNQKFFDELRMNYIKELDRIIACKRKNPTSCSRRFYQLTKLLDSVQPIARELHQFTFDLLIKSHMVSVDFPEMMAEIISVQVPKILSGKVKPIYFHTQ
SMILES,Potency [1],Potency [2],Potency [3],Potency [4],Potency [5],Potency [6],Potency [7]
CN1CCN(CCCN2c3ccccc3Sc3ccccc32)CC1,inactive,9.44 µM (active),11.9 µM (active),13.3 µM (active),inactive,,
COc1ccc(C[C@H](N)C(=O)N[C@H]2[C@@H](O)[C@H](n3cnc4c(N(C)C)ncnc43)O[C@@H]2CO)cc1,4.77 µM (active),0.841 µM (active),0.75 µM (active),inactive,7.5 µM (active),,
CCC(=O)OCC(=O)[C@@]1(OC(=O)CC)[C@H](C)C[C@H]2[C@@H]3CCC4=CC(=O)C=C[C@]4(C)[C@@]3(F)[C@@H](O)C[C@@]21C,inactive,23.7 µM (active),29.8 µM (active),26.6 µM (active),inactive,,
CO/N=C(\C(=O)N[C@@H]1C(=O)N2C(C(=O)OCOC(=O)C(C)(C)C)=C(/C=C\c3scnc3C)CS[C@H]12)c1csc(N)n1,inactive,inactive,inactive,inactive,inactive,,
O=C(Cn1c(=O)sc2ccc(Cl)cc21)N1CCN(CCO)CC1,inactive,inactive,inactive,inactive,inactive,,
CC1(C)S[C@@H]2[C@H](NC(=O)C(N)c3ccccc3)C(=O)N2[C@H]1C(=O)OC1OC(=O)c2ccccc21 (stereo partly specified),inactive,inactive,inactive,inactive,inactive,,
CCCC(=O)O[C@]1(C(=O)COC(=O)CC)[C@@H](C)C[C@H]2[C@@H]3CCC4=CC(=O)C=C[C@]4(C)[C@@]3(F)[C@@H](O)C[C@@]21C,inactive,29.8 µM (active),29.8 µM (active),26.6 µM (active),inactive,,
CCN(CC)CCCC(C)Nc1cc(/C=C/c2ccccc2Cl)nc2cc(Cl)ccc12 (stereo unspecified),inactive,26.6 µM (active),29.8 µM (active),29.8 µM (active),inactive,,
CCN(CC)Cc1cc(Nc2ccnc3cc(Cl)ccc23)ccc1O,inactive,7.17 µM (active),7.17 µM (active),8.04 µM (active),,inactive,inactive
CC(C)(S)[C@@H](N)C(=O)O,inactive,inactive,inactive,inactive,inactive,,
NCCC(=O)[N-][C@@H](Cc1cnc[nH]1)C(=O)O.[Zn],inactive,inactive,inactive,inactive,inactive,,
CN[C@@H]1[C@@H](O)[C@@H](O[C@@H]2[C@@H](O)[C@H](OC3OC(CN)=CCC3N)[C@@H](N)C[C@H]2N)OC[C@]1(C)O (stereo partly specified),inactive,inactive,inactive,inactive,inactive,,
COc1ccc(C2(C#N)CCC(C(=O)O)CC2)cc1OC1CCCC1 (stereo unspecified),inactive,inactive,inactive,inactive,inactive,,
CCCCCCCCCCCCCCCC(=O)OCC(COC(=O)CCCCCCCCCCCCCCC)OC(=O)CCCCCCCCCCCCCCC,inactive,inactive,inactive,inactive,inactive,,
OC[C@@H](O)C(O)[C@H](O)CO,inactive,inactive,inactive,inactive,inactive,,
Cc1cc(-n2c(=O)[nH]c(=O)n(C)c2=O)ccc1Oc1ccc(S(=O)(=O)C(F)(F)F)cc1,inactive,26.6 µM (active),26.6 µM (active),26.6 µM (active),inactive,,
O=[N+]([O-])c1ccc(Oc2ccc(N=C=S)cc2)cc1,inactive,13.3 µM (active),23.7 µM (active),18.8 µM (active),26.6 µM (active),,
NC(Cc1ccccc1)C(=O)O (stereo unspecified),inactive,inactive,inactive,inactive,inactive,,
O=C(CO)[C@@H](O)[C@H](O)[C@@H](O)C(=O)O,inactive,inactive,inactive,inactive,inactive,,
Cc1cc(-c2ccc(N=Nc3c(S(=O)(=O)O)cc4cc(S(=O)(=O)O)cc(N)c4c3O)c(C)c2)ccc1N=Nc1c(S(=O)(=O)O)cc2cc(S(=O)(=O)O)cc(N)c2c1O,inactive,9.44 µM (active),7.5 µM (active),10.6 µM (active),13.3 µM (active),,
CC1(C)N=C(N)N=C(N)N1c1ccc(Cl)cc1,inactive,0.422 µM (active),0.422 µM (active),1.19 µM (active),inactive,,
CCOc1ccc(N=C(C)Nc2ccc(OCC)cc2)cc1,inactive,23.7 µM (active),23.7 µM (active),23.7 µM (active),inactive,,
C[C@@H]1C/C=C/C=C/C=C/C=C/[C@H](O[C@@H]2O[C@H](C)[C@@H](O)[C@H](N)[C@@H]2O)C[C@@H]2O[C@](O)(C[C@@H](O)C[C@H]3O[C@@H]3/C=C/C(=O)O1)C[C@H](O)[C@H]2C(=O)O,inactive,inactive,inactive,inactive,inactive,,
O=C(O[C@H]1CN2CCC1CC2)N1CCc2ccccc2[C@@H]1c1ccccc1,inactive,11.9 µM (active),26.6 µM (active),26.6 µM (active),inactive,,
CCC(C)C(C(=O)OCC[N+](C)(CC)CC)c1ccccc1 (stereo unspecified),inactive,29.8 µM (active),29.8 µM (active),26.6 µM (active),inactive,,

# From PubChem BioAssay (Tox21)
